Laboratory results taken from ChEMBL document CHEMBL3988442, “University of Dundee, Small-Polar-MMV Screening Library” (2021).
In all, about 48,000 compounds went through this assay and about 13,000 (27%) showed an effect of 50% or more. This is one part of the list.

System: Wolbachia pipientis
Assay: Anti-Wolbachia Cell-Based Screen
Type: functional
Parameters: scale not given: in the data most compounds retested in dose-response had high values
Conditions: 5 µM

SMILES	Percent Effect
Cn1nnc2c1CCN(Cc1ccncc1)C2COCc1ccccc1.O=C(O)C(F)(F)F.O=C(O)C(F)(F)F (configuration not stated)	7.235%
COc1cccc(CCC2CCCN(C(=O)c3n[nH]c4c3CCC4)C2)c1 (configuration not stated)	9.398%
Cc1cc2cc(CNC3CCN(CC(=O)N(C)C)CC3)oc2cc1C	-4.492%
CC(c1ccon1)N(C)C(=O)C1CCN(C(=O)C2CC2)CC1 (configuration not stated)	3.184%
CN(C)c1ccc(CCNC(=O)NCc2ccc(N(C)C)nc2)cc1	5.041%
CCc1nccn1C1CCCN(C(=O)Cc2cn3ccccc3n2)C1 (configuration not stated)	11.58%
COc1ccc(Oc2ncccc2NC(=O)N2CCOCC2C)cc1 (configuration not stated)	-2.613%
COc1nc(C)c(C(=O)N(C)Cc2nc(-c3ccccn3)no2)s1	6.707%
CNc1nc(C(=O)N2CCN(c3cc(C)nc(C)c3)CC2)cs1	104.9%
CCN(C)S(=O)(=O)NC(C)c1cnc(N(C)C2CCCCC2)nc1C (configuration not stated)	-0.2104%
C=C(C)CN(c1cn[nH]c1)S(=O)(=O)c1cccc(C#N)c1	-12.41%
Cc1nc(CN2CCCN(CC(=O)N(C)C(C)(C)C#N)CC2)no1	10.3%
c1cnnc(N2CCCC(NCc3ccc(-n4ccnc4)cc3)C2)c1 (configuration not stated)	2.731%
Cc1occc1C(=O)N1CC[C@H]2C[C@@H](c3nnc(C4CC4)o3)O[C@@H]2C1	109%
CN1C[C@@H](C(=O)N(C)C)[C@@]2(CCc3ccccc3C(=O)N2)C1.Cl	136.2%
COc1ccc(COCC(O)CNC(=O)c2cnc(C)cn2)cc1 (configuration not stated)	4.456%
CC(C)C(=O)NCCC(=O)N1CCN(c2ccccn2)CC1	125.4%
CC(C)NC(=O)c1cccc(Oc2ccc3nncn3n2)c1	131.1%
CN(C)C(=O)CNC(=O)c1cc(Br)c2c(c1)OCCO2	-3.612%
C[C@H](NC(=O)c1cnc(-c2ccccc2)nc1O)C(N)=O	-2.731%
CC(c1ccco1)N(C(=O)Cn1nc2n(c1=O)CCCCC2)C1CC1 (configuration not stated)	105.1%
CC1CCc2sc(C(=O)Nc3cnn(C)c3)cc2C1 (configuration not stated)	18.64%
O=C(c1ccc2[nH]nnc2c1)N1CC[C@H](O)[C@]2(CCCO2)C1	85.31%
Oc1cccc(CN2CCN(C3CCc4ccccc4C3)CC2)c1 (configuration not stated)	111.6%
Cc1cc(C)c(CCNC(=O)CN2CCCN(C(N)=O)CC2)c(C)c1	7.662%
CCc1nccn1-c1cncc(C2CCCN2Cc2ccccn2)n1 (configuration not stated)	112.2%

SMILES	Percent Effect
CN1CCN(CCn2cnc3c(F)cccc3c2=O)CC1	0.6334%
CS(=O)(=O)N[C@H]1COC[C@@H]2CN(Cc3ccco3)C[C@@H]21	102.8%
CC(NC(=O)Nc1cccnc1N1CCOCC1)c1ccccc1 (configuration not stated)	-4.6%
CC(C)C(C)(O)CNC(=O)Nc1ccccn1 (configuration not stated)	-16.52%
COc1c(C)cnc(CNC(=O)CCOCC(C)C)c1C	11.08%
Cc1noc(C(C)N(C)CC(=O)NCCc2ccc(Cl)cc2)n1 (configuration not stated)	103.9%
O=C(O)C(F)(F)F.O=C(c1ccoc1)N1CCC2(CCC(=O)N2Cc2ccncc2)CC1	2.988%
Cc1cc(-c2cnc(NC3CCCCC3)nc2-c2ccco2)on1	96.71%
CC(C)N1CC(C(=O)NCc2ccc(S(=O)(=O)N(C)C)cc2)CC1=O (configuration not stated)	136.1%
Clc1ccc(N2CCN(CCCN3CCCCC3)CC2)nc1	-9.016%
Cc1ccc(CNC(=O)Cc2c(C)nc3c(c2C)c(=O)[nH]n3C)cc1	114.9%
CCc1cc(CNC(=O)Nc2cc(F)ccc2N2CCCCC2)on1	-38%
COC(=O)CCN1CCC(NC(=O)OC(C)(C)C)CC1	-7.075%
CO[C@@H]1CC[C@H]2[C@H]1OCCN2C(=O)c1ccc(C)nc1.O=C(O)C(F)(F)F	2.504%
CCS(=O)(=O)c1ccc2oc([C@H]3CCN(CC4CCCCC4)C3)nc2c1	-4.53%
COCc1nc2nc(O)c3c(n2n1)NC(=O)CC3c1ccccc1Cl (configuration not stated)	-6.394%
Cn1nccc1CCNC(=O)[C@H]1CNC[C@H](C(=O)N2CCCC2)C1	89.07%
O=C(Cn1ccc(=O)[nH]c1=O)NCc1cccnc1OCC(F)(F)F	7.684%
COc1ncccc1CNC(=O)c1cc(F)cc(Br)c1	12.35%
CNC(=O)C(C)(C)CNC(=O)Nc1ccc(C)cn1	-9.639%
CCN(Cc1cccc(NC(=O)COCCOC)c1)C(C)=O	-8.699%
CCCn1ncc2c(C(=O)Nc3n[nH]c(SC)n3)cc(C3CC3)nc21	6.515%
CC(C)N[C@@H]1CO[C@H](CNC(=O)c2ccccc2)[C@H]1O	-5.064%
O=C(Nc1ccnc(OC2CCOC2)c1)c1ccc(F)cc1Cl (configuration not stated)	-10.63%
Cc1cc(CNc2ccnn2C)ccc1-n1cncn1	1.687%
Cc1cnn(C2CN(Cc3nc(-c4ccsc4)no3)C2)c1	107.2%
